# Source: article PMC11062922 (Nature Chemical Biology, 2023)
# Read-outs that look alike come from different tables or passages of the source.
# Tests used:
# Parameters in all cases: species or system human, MV4-11 + K-562 + COLO205 + SK-N-BE2 + OVCAR-8
# EPHA1 = details: read-out: apparent Kd, compound concentrations: 100 nM and 1000 nM (sheet 'Samples'), n = 1
# EPHA2 = details: read-out: apparent Kd; compound concentrations: 100 nM and 1000 nM (sheet 'Samples'), CATDS: 7.9638266315165504E-2; n = 1
# EPHA4 = details: read-out: apparent Kd; compound concentrations: 100 nM and 1000 nM (sheet 'Samples'), CATDS: 5.73813509995778E-2; n = 1
# EPHA5 = details: read-out: apparent Kd; compound concentrations: 100 nM and 1000 nM (sheet 'Samples'), CATDS: 6.5260226509332095E-2; n = 1
# EPHB2 = details: read-out: apparent Kd; compound concentrations: 100 nM and 1000 nM (sheet 'Samples'), CATDS: 6.01599429552135E-2; n = 1
# EPHB4 = details: read-out: apparent Kd, compound concentrations: 100 nM and 1000 nM (sheet 'Samples'), n = 1
# GAK = details: read-out: apparent Kd, n = 1
# HSP90B1 = details: read-out: apparent Kd; compound concentrations: 100 nM and 1000 nM (sheet 'Samples'), CATDS: 5.9403199864953501E-2; n = 1
# MAP4K4 = details: read-out: apparent Kd; compound concentrations: 100 nM and 1000 nM (sheet 'Samples'), CATDS: 6.0397447549850998E-2; n = 1
# RIPK2 = details: read-out: apparent Kd, n = 1
# RIPK3 = details: read-out: apparent Kd, compound concentrations: 100 nM and 1000 nM (sheet 'Samples'), n = 1
# TGFBR2 = details: read-out: apparent Kd, compound concentrations: 100 nM and 1000 nM (sheet 'Samples'), n = 1
# TNIK = details: read-out: apparent Kd; compound concentrations: 100 nM and 1000 nM (sheet 'Samples'), CATDS: 7.16657274929937E-2; n = 1
# EIF2AK1 = details: read-out: apparent Kd; compound concentrations:100 nM and 1000 nM (sheet 'Samples'); n = 1
# MAPK11 = details: read-out: apparent Kd; compound concentrations:100 nM and 1000 nM (sheet 'Samples'); n = 1
# MAPK14 = details: read-out: apparent Kd; compound concentrations:100 nM and 1000 nM (sheet 'Samples'); n = 1
# MAPK8 = details: read-out: apparent Kd; compound concentrations:100 nM and 1000 nM (sheet 'Samples'); n = 1
# MAPK9 = details: read-out: apparent Kd; compound concentrations:100 nM and 1000 nM (sheet 'Samples'); n = 1
# MAPKAPK2 = details: read-out: apparent Kd, n = 1
# PIP4K2C = details: read-out: apparent Kd; compound concentrations:100 nM and 1000 nM (sheet 'Samples'); n = 1
# SIK2 = details: read-out: apparent Kd; compound concentrations:100 nM and 1000 nM (sheet 'Samples'); n = 1
# SIK3 = details: read-out: apparent Kd; compound concentrations:100 nM and 1000 nM (sheet 'Samples'); n = 1
# TAOK2 = details: read-out: apparent Kd; compound concentrations:100 nM and 1000 nM (sheet 'Samples'); n = 1
# EPHB3 = details: read-out: apparent Kd; compound concentrations: 100 nM and 1000 nM (sheet 'Samples'), CATDS: 9.8269686784854801E-2; n = 1
# FYN = details: read-out: apparent Kd; compound concentrations: 100 nM and 1000 nM (sheet 'Samples'), CATDS: 0.110039828887459; n = 1
# RET = details: read-out: apparent Kd; compound concentrations: 100 nM and 1000 nM (sheet 'Samples'), CATDS: 0.126385665807943; n = 1
# EPHB6 = details: read-out: apparent Kd; compound concentrations: 100 nM and 1000 nM (sheet 'Samples'), CATDS: 0.20218817743622799; n = 1
# FLT4 = details: read-out: apparent Kd; compound concentrations: 100 nM and 1000 nM (sheet 'Samples'), CATDS: 0.213105830255753; n = 1
# MAP2K5 = details: read-out: apparent Kd; compound concentrations: 100 nM and 1000 nM (sheet 'Samples'), CATDS: 0.176800836122779; n = 1
# PDGFRB = details: read-out: apparent Kd; compound concentrations: 100 nM and 1000 nM (sheet 'Samples'), CATDS: 0.165477129932846; n = 1
# EGFR = details: read-out: apparent Kd, compound concentrations: 100 nM and 1000 nM (sheet 'Samples'), n = 1
# NQO1 = details: read-out: apparent Kd; compound concentrations: 100 nM and 1000 nM (sheet 'Samples'), CATDS: 0.35542679551124801; n = 1
# PIK3CA = details: read-out: apparent Kd; compound concentrations: 100 nM and 1000 nM (sheet 'Samples'), CATDS: 0.12114887477335; n = 1
# PIK3CD = details: read-out: apparent Kd; compound concentrations: 100 nM and 1000 nM (sheet 'Samples'), CATDS: 0.31843258690153697; n = 1
# PIK3CG = details: read-out: apparent Kd; compound concentrations: 100 nM and 1000 nM (sheet 'Samples'), CATDS: 8.4802846120227496E-2; n = 1
# [1] = compound concentrations:100 nM and 1000 nM (sheet 'Samples')
compound,measurement,setting,value
Nc1ncc(-c2cccc(S(N)(=O)=O)c2)c2scc(-c3ccc(F)c(Cl)c3)c12 [GW856804X],potency estimated from few doses,EPHA1; CATDS: 0.132169396234084,306 nM
same,potency estimated from few doses,EPHA2,758 nM
same,potency estimated from few doses,EPHA4,1770 nM
same,potency estimated from few doses,EPHA5,1210 nM
same,potency estimated from few doses,EPHB2,1530 nM
same,potency estimated from few doses,EPHB4; CATDS: 8.2169743824678607E-2,710 nM
same,potency estimated from few doses,"GAK; compound concentrations: 100 nM and 1000 nM (sheet 'Samples'), CATDS: 7.0423696237644606E-2",1000 nM
same,potency estimated from few doses,HSP90B1,1590 nM
same,potency estimated from few doses,MAP4K4,1510 nM
same,potency estimated from few doses,"RIPK2; compound concentrations: 100 nM and 1000 nM (sheet 'Samples'), CATDS: 0.101348300005731",475 nM
same,potency estimated from few doses,RIPK3; CATDS: 0.17935532425018,196 nM
same,potency estimated from few doses,TGFBR2; CATDS: 9.6643303505933295E-2,518 nM
same,potency estimated from few doses,TNIK,961 nM
Cn1c(=O)c(-c2ccccc2Cl)cc2cnc(NC3CCOCC3)nc21 [RO3303470-000],potency estimated from few doses,EIF2AK1,1090 nM
same,potency estimated from few doses,GAK; [1],695 nM
same,potency estimated from few doses,MAPK11,20.2 nM
same,potency estimated from few doses,MAPK14,24 nM
same,potency estimated from few doses,MAPK8,318 nM
same,potency estimated from few doses,MAPK9,202 nM
same,potency estimated from few doses,MAPKAPK2; [1],12.5 nM
same,potency estimated from few doses,PIP4K2C,1140 nM
same,potency estimated from few doses,RIPK2; [1],503 nM
same,potency estimated from few doses,SIK2,1330 nM
same,potency estimated from few doses,SIK3,604 nM
same,potency estimated from few doses,TAOK2,1880 nM
CC(C)(C)c1ccc2nccc(Nc3cccc(O)c3)c2c1 [GW856795X],potency estimated from few doses,EPHA1; CATDS: 0.14534883893422801,443 nM
same,potency estimated from few doses,EPHB3,1450 nM
same,potency estimated from few doses,FYN,960 nM
same,potency estimated from few doses,RET,634 nM
same,potency estimated from few doses,"RIPK2; compound concentrations: 100 nM and 1000 nM (sheet 'Samples'), CATDS: 0.476664898558677",52 nM
same,potency estimated from few doses,RIPK3; CATDS: 0.215705247056383,192 nM
same,potency estimated from few doses,TGFBR2; CATDS: 0.121800483782391,703 nM
COc1ccc(N2Cc3cnc(Nc4ccccc4)nc3N([C@@H]3CC[C@@H](O)C3)C2=O)cc1 [RO4383596-000],potency estimated from few doses,EPHB6,1300 nM
same,potency estimated from few doses,FLT4,1170 nM
same,potency estimated from few doses,"GAK; compound concentrations: 100 nM and 1000 nM (sheet 'Samples'), CATDS: 0.27304535513380701",756 nM
same,potency estimated from few doses,MAP2K5,1750 nM
same,potency estimated from few doses,PDGFRB,2060 nM
CN(C)C(=O)O[C@@H]1CN[C@@H](C#Cc2cc3ncnc(Nc4ccc(OCc5cccc(F)c5)c(Cl)c4)c3s2)C1 [GSK238063A],potency estimated from few doses,EGFR; CATDS: 0.84282841422731203,175 nM
same,potency estimated from few doses,NQO1,1700 nM
CS(=O)(=O)CCNCc1coc(-c2ccc3ncnc(Nc4ccc(OCc5ccccc5)cc4)c3c2)c1 [GW566221B],potency estimated from few doses,EGFR; CATDS: 0.90978509927548601,43.8 nM
same,potency estimated from few doses,"RIPK2; compound concentrations: 100 nM and 1000 nM (sheet 'Samples'), CATDS: 0.34472781375122202",839 nM
COc1cc2ncnc(Nc3ccc(F)c(Cl)c3)c2cc1O[C@H]1CC[C@H](N)CC1 [BIBW3133BS],potency estimated from few doses,EGFR; CATDS: 0.31081219561231099,48.6 nM
same,potency estimated from few doses,EPHA1; CATDS: 8.4373240562764601E-2,670 nM
same,potency estimated from few doses,EPHB4; CATDS: 9.3319537671251104E-2,508 nM
same,potency estimated from few doses,"GAK; compound concentrations: 100 nM and 1000 nM (sheet 'Samples'), CATDS: 7.6130935509039099E-2",922 nM
same,potency estimated from few doses,"MAPKAPK2; compound concentrations: 100 nM and 1000 nM (sheet 'Samples'), CATDS: 6.9663188807488702E-2",1270 nM
same,potency estimated from few doses,PIK3CA,273 nM
same,potency estimated from few doses,PIK3CD,46.8 nM
same,potency estimated from few doses,PIK3CG,660 nM
same,potency estimated from few doses,"RIPK2; compound concentrations: 100 nM and 1000 nM (sheet 'Samples'), CATDS: 8.6500761240037902E-2",624 nM
same,potency estimated from few doses,RIPK3; CATDS: 8.3491494498952795E-2,691 nM
